According to ChEMBL document CHEMBL3988442, “University of Dundee, Small-Polar-MMV Screening Library” (2021):

Molecular target: T1, Methionyl-tRNA synthetase, putative (Leishmania donovani (strain BPK282A1)) (UniProt E9BF75)
T1 sequence (whole entry): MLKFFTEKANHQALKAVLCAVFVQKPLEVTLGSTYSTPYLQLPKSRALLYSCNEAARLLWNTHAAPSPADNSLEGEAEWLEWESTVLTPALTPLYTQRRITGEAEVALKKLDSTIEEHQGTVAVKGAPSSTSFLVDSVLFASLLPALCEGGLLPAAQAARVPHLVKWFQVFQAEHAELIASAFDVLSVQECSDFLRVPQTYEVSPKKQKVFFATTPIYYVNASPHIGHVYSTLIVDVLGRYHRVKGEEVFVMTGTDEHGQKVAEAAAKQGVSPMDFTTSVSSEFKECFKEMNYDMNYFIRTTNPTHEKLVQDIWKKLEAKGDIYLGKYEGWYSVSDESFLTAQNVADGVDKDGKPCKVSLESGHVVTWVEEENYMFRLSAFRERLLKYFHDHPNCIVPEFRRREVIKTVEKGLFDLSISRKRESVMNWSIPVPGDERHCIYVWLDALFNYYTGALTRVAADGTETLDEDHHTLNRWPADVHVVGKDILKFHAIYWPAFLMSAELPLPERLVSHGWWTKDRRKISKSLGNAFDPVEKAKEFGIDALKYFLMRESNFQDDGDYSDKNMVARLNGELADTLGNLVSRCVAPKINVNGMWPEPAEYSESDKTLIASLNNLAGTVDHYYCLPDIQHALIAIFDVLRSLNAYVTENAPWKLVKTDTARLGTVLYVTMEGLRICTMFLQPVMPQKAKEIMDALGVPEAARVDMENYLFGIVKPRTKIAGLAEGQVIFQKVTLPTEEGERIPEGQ
Test: Leishmania donovani Methionine tRNA synthetase (LdMetRS):v7. Dose response assay
Format: functional
Set-up: conc 80 nM, time 150 minutes

COCCNc1nc(CSc2ccccc2)nc2sc(C)c(C)c12
PXC50 (MAX_EFFECT 27.86885246): < 4 | PXC50 (MAX_EFFECT 28.34224599): < 4

CS(=O)(=O)N1CCN(c2ccc3ccc(C(=O)NCCO)cn23)CC1
PXC50 (MAX_EFFECT 34.44976077): < 4 | PXC50 (MAX_EFFECT 46.06946984): < 4

C[C@H](CO)Nc1ccnc(Nc2cccc(C(F)(F)F)c2)n1
PXC50 (MAX_EFFECT 43.93063584): < 4

CCOC(=O)CCN(C)c1nc(C)nc2sc(-c3ccccc3)cc12
PXC50 (MAX_EFFECT 45.45454545): < 4 | PXC50 (MAX_EFFECT 46.44808743): < 4

Cc1nc(NCCC(=O)NC(C)C)c2c3c(sc2n1)CCC3
PXC50 (MAX_EFFECT -1.058201058): < 4 | PXC50 (MAX_EFFECT -2.133333333): < 4

CS(=O)(=O)N1CCN(c2ccc3ccc(C(=O)N4CCCC4)cn23)CC1
PXC50 (BOTTOM 0.156945579, HILLSLOPE 1.857683392, MAX_EFFECT 58.30188679, TOP 61.51792395): 4.86 | PXC50 (BOTTOM 4.583304472, HILLSLOPE 3.359740299, MAX_EFFECT 56.16438356, TOP 53.05051886): 4.95

COCCNC(=O)c1ccc2ccc(N3CCN(S(C)(=O)=O)CC3)n2c1
PXC50 (BOTTOM 1.198316498, HILLSLOPE 2.008751015, MAX_EFFECT 51.91956124, TOP 53.93938429): 4.75 | PXC50 (MAX_EFFECT 47.36842105): < 4

CN1CCC(CNC(=O)c2ccc3ccc(N4CCN(S(C)(=O)=O)CC4)n3c2)CC1
PXC50 (BOTTOM 1.275548684, HILLSLOPE 2.230174864, MAX_EFFECT 66.02870813, TOP 65.69793646): 4.77 | PXC50 (BOTTOM -0.677256268, HILLSLOPE 1.919543897, MAX_EFFECT 70.20109689, TOP 75.47637091): 4.69

CCc1nc(NCCCO)c2cc(CC)sc2n1
PXC50 (MAX_EFFECT 1.262626263): < 4 | PXC50 (MAX_EFFECT 8.163265306): < 4

CC(=O)N[C@H](COc1cccc(F)c1Oc1ccc(Cl)cc1)CC(C)C
PXC50 (MAX_EFFECT 3.105590062): < 4 | PXC50 (MAX_EFFECT 4.051172708): < 4

Cc1nc(N(C)CC(=O)N2CCCC2)c2c3c(sc2n1)CCCC3
PXC50 (MAX_EFFECT 3.703703704): < 4 | PXC50 (MAX_EFFECT 3.733333333): < 4

Cc1ncc(CNc2cnccc2CO)s1
PXC50 (MAX_EFFECT 4.225352113): < 4 | PXC50 (MAX_EFFECT 9.814814815): < 4

Cc1nc(N2CCC(N)C2)c2ccsc2n1 (configuration not stated)
PXC50 (MAX_EFFECT 4.663212435): < 4 | PXC50 (MAX_EFFECT 6.914893617): < 4

O=C(c1c[nH]cn1)N1CCC(F)(F)C2(CCN(c3ncccn3)C2)C1 (configuration not stated)
PXC50 (MAX_EFFECT 6.572769953): < 4 | PXC50 (MAX_EFFECT 11.2962963): < 4

Cc1nc(NCCO)c2c3c(sc2n1)CCC3
PXC50 (MAX_EFFECT 6.632653061): < 4 | PXC50 (MAX_EFFECT 7.828282828): < 4

CCNC(=O)C1CCCN(c2nc(C)nc3sc4c(c23)CCC4)C1 (configuration not stated)
PXC50 (MAX_EFFECT 7.25388601): < 4 | PXC50 (MAX_EFFECT 9.574468085): < 4

Cn1cc(CN2CCC(F)(F)C3(CCN(c4cccc(F)c4)C3)C2)cn1 (configuration not stated)
PXC50 (MAX_EFFECT 7.256235828): < 4 | PXC50 (MAX_EFFECT 17.57009346): < 4

CC(=O)N1CCN(c2nc(C(F)(F)F)nc3sc(C)c(C)c23)CC1
PXC50 (MAX_EFFECT 7.310704961): < 4 | PXC50 (MAX_EFFECT 8.093994778): < 4

Cc1nc(N[C@@H](C)C(=O)O)c2c3c(sc2n1)CCCC3
PXC50 (MAX_EFFECT 7.446808511): < 4 | PXC50 (MAX_EFFECT 9.32642487): < 4

CCc1nc(NCCCC(=O)O)c2c3c(sc2n1)CCC3
PXC50 (MAX_EFFECT 7.808564232): < 4 | PXC50 (MAX_EFFECT 8.905852417): < 4

Cc1cc(C(F)(F)F)nc(CCNc2nc(C)nc3sccc23)n1
PXC50 (MAX_EFFECT 8.838383838): < 4 | PXC50 (MAX_EFFECT 11.2244898): < 4

CO[C@H]1[C@@H]2CC[C@H]1CN(c1nc(C)nc3sccc13)C2
PXC50 (MAX_EFFECT 8.838383838): < 4 | PXC50 (MAX_EFFECT 9.693877551): < 4

N[C@H](COc1cccc(F)c1Oc1ccc(Cl)cc1)C1CCOCC1
PXC50 (MAX_EFFECT 9.316770186): < 4 | PXC50 (MAX_EFFECT 10.44776119): < 4

CC(=O)NCCNc1nc(-c2cccnc2)nc2sc(C)c(C)c12
PXC50 (MAX_EFFECT 9.574468085): < 4 | PXC50 (MAX_EFFECT 10.3626943): < 4

CC(C)C[C@H](N)COc1ccccc1-c1ccno1
PXC50 (MAX_EFFECT 9.594882729): < 4 | PXC50 (MAX_EFFECT 10.97308489): < 4

Cc1nc(N2CCCCCC2)c2ccsc2n1
PXC50 (MAX_EFFECT 9.6): < 4 | PXC50 (MAX_EFFECT 10.05291005): < 4

CCc1nc(NCCCC(=O)O)c2cc(CC)sc2n1
PXC50 (MAX_EFFECT 11.55778894): < 4 | PXC50 (MAX_EFFECT 13.02211302): < 4

Cc1cc(C)n(-c2nc(NCC(C)(C)O)c3c4c(sc3n2)CCCC4)n1
PXC50 (MAX_EFFECT 11.97916667): < 4 | PXC50 (MAX_EFFECT 40.35087719): < 4

CCc1nc(N2CCN(c3ncccn3)CC2)c2cc(C)sc2n1
PXC50 (MAX_EFFECT 13.86666667): < 4 | PXC50 (MAX_EFFECT 15.34391534): < 4
